Whole data set: some 25,000 sequences, median “ln(normalized median fluorescence intensity)” near 6.7, cut for the highest 2% near 10. This is one part of a sample in which the highest values are shown more often than they occur.
tested on: PfHDP1 homeodomain (GST-tagged); assay: gcPBM binding intensity (ln(normalized median fluorescence intensity)); higher = stronger DNA binding
Procedure, shortened: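 GST-tagged P. falciparum DNA-binding domains, expressed in E. coli (about 25 μg on average), were applied for 1 h to an Agilent 4 × 180k array of primer-extended double-stranded 36-bp intergenic genomic probes plus negative controls. The binding buffer was 1× PBS with 1% milk, 0.2 mg/ml BSA, 0.5% salmon testes DNA and 0.03% Triton X-100. Bound protein was detected with Alexa488 anti-GST antibody and scanned at 488 nm. Binding intensity is the highest Masliner-normalised natural-log median intensity across replicate spots of either probe orientation.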

Sequence	gcPBM binding intensity (ln)
TAGTATGATAACTTGGGTACATAAATATGGAGTATC [XGTACX_site1296]	6.81
AAACGAGAACATAATAAATACATAAATAAATAAATA [GTGCAC_negctrl_site433]	6.43
TTTATATTATTATATCTTATTAATTATTTATCATTT [TGCATGCA_negctrl_site73]	6.23
TTATGAAAATATTTTTTTCGTTTGATGTATATGTTT [CACACA_negctrl_site1556]	6.22
TTCTGTATATAGTGTGCACACAATTAAAAAAAAAAA [CACACA_site8400]	10.8
AAATATAAAGTGCACACACACAAAAAAAGAAAAAAA [CACACA_site6452]	8.92
TTTAAAAAATTATATTCACACACATACACATATATA [CACACA_site8076]	6.95
ATTTTTTTTTTTTTTTTTTTTTTTTTTTTTTTTTTT [CACACA_negctrl_site1364]	7.45
TATATATATATGTGTACACAAAAAATATTATATTAT [CACACA_site5505]	8.81
AGAGGTAGAGAGAAAACATGCATAATGATTTTCATA [TGCATGCA_site958]	6.1
AAGGTATGATTAATCACACACATAAATATATATACA [CACACA_site2658]	6.67
ATAATATTTTAATGCACACACACAAAAAAAAAAAAA [CACACA_site2891]	9.96
AAAAAAATGAAACACACACACACATATATATATATA [CACACA_site1043]	9.32
TCTTGTTCGCCCTATTGTACAAACATATATTGTGAT [XGTACX_site2884]	7.27
TCATTAAATGTTTAGGTGCATACTTTAATTTTTAAT [GTGCAC_site9906]	9.31
ACAATGAGGATATATACACACATACATTAAAAAAAT [CACACA_site6955]	6.71
TATAAATTATAAATTGCACACATATTTTTATATTTA [CACACA_site8974]	10.1
CATATATATATATATACACACATATATATTTTCTTT [CACACA_site1457]	7.04
TTTTTTTCAATATTTGCACACGATTAAAATATTTAA [CACACA_site5266]	10.6
TATATATATATGTGCACACATAAAGATATTATTTTT [CACACA_site3733]	10.1
ACGTTAGGCTTATTTGCACACTTGTATTATAATTTT [CACACA_site1317]	10.3
TATATTAAACTTTGCACACATAATTTAACTACAAAG [CACACA_site3441]	10.5

Sequence	gcPBM binding intensity (ln)
AATCTAATATAATGCACACATAAAAAAAAATCAAAC [CACACA_site3633]	10.7
TTTATTGCTCTATATGCACACCTTAATTCTTCATTT [CACACA_site8682]	11.1
ATGGTGCAACATTATGCACACCGTTAAATAACTAAT [CACACA_site9280]	11.7
ATATTAAGTTTTATTACACACTCTCAATTTTTATTT [CACACA_site4206]	6.63
TCAAAAGAATAATTGGTGCAAATTATATAATATAAT [GTGCAC_site9804]	10.5
ATGTGCACATATAAAAGTACACGCACATATATATAT [XGTACX_site1238]	11
ATATATATATATATTGCACACATATAAATATATATA [CACACA_site8167]	10.9
AAAAAAAAAAAAAAAAGTACACATCATTTTATGAAA [XGTACX_site1402]	6.41
TCATATGTATAAATTAGTACATATTTAATGGATATA [XGTACX_site3298]	6.26
TGCATAATTAAAAATGGTACACTGTATTTATAATAT [XGTACX_site1575]	6.38
TGTCCAATTTATTGTGCACACCTCAAAAGTGGGTAA [CACACA_site3826]	11.1
CCTTATACGATATTATGTACGCATATGTGCATTTTT [XGTACX_site1570]	10.9
ATATATATATATATATGTACTTATTTATCGTATTAT [XGTACX_site3520]	9.59
ATATATGAAAATATATGTACACAACATATAAAATAG [XGTACX_site5132]	6.63
AAAATTTAATATAATGCACACATAAAACAAAAACAA [CACACA_site8071]	9.14
ATAAACATGGAAATGTATTAAAAGCAAGTATATAAA [XGTACX_negctrl_site516]	6.66
TTTATTTATTTAATTACACACGAACATATAACCATT [CACACA_site7952]	6.8
ACATTCTGATGGTGATTATTAATTATTACAAAAATT [CACACA_negctrl_site283]	6.01
CTTTTATTGCTCTATATGCACACCTTAATTCTTCAT [CACACA_site2195]	10.5
GTATTTCTTTAATATACACACACCAAAACAAAAAAA [CACACA_site579]	6.98
ATGAAAATTTATATTGCACACATAGGGAATAAAAAA [CACACA_site8667]	10.4
AAATGTGAACTATAATAATTTCAACGTCTGATATAA [TGCATGCA_negctrl_site440]	5.94

From the supplement of paper PMC11417369
